Rows were chosen to be rich in hits. Some 2.5% of all compounds tested hit in one or more screens of this group.
GAA850 FXN act – frataxin GAA850 promoter activation; HEK293 lucGAA850 FXN promoter luciferase reporter, 24 h; percent of 10 µM SAHA response; actives 0.56% (n = 360,000); AID 540364; activation, % at 6 µM;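 active means activation above the average of all compounds screened plus 3 SD, cutoff fixed separately per campaign, cut at about 7.5% in these data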
PAX8 inh HTS – inhibitors of PAX8 transcriptional activity in RMG-I cells; actives 1.2% (n = 360,000); inhibition, % at 12.6 µM; AID 652154; RMG-I TPO-luciferase reporter, SteadyGlo, 24 h;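 active means mean replicate inhibition at least 60% with every replicate also reaching 60%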;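 further: luciferase light reporting Pax8 driven TPO promoter activity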
EWS-Fli inh – EWS/Fli transcriptional activity inhibition | actives 0.67% (n = 350,000) | inhibition, % at 12.6 µM | A673 NR0B1-luciferase reporter, viability-normalised;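 active means mean inhibition of at least 50% after viability correction, with every replicate also passing that limit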;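 further: firefly luciferase signal divided by Alamar Blue viability fluorescence both relative to DMSO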
HIV Env fusion – HIV envelope-mediated fusion inhibition; HeLa-JRFL Env/CEM21 cell fusion, luciferase; inhibition, % at 12.3 µM; actives 1.1% (n = 360,000); AID 651610;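 active means mean replicate inhibition score of at least 50 and every replicate individually at or above 50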
CFTR F508del cor – correctors of CFTR F508del function in bronchial epithelial cells. CFBE cells, YFP halide quenching; stimulated with forskolin plus potentiator P3; % fluorescence drop versus neutral controls. activity (quench increase), % at 7.58 µM. actives 0.36% (n = 350,000). AID 720511;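 active means mean added fluorescence quench of at least 8% versus neutral control, with both replicates also reaching 8%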;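 further: cells transiently co-express mutant CFTR-F508del with the halide-sensitive YFP; corrector assay measuring rescue of mutant channel to the surface after 24 h compound exposure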
Of the large screens only hits and unclear results are named; the others gave an inactive call; [ ] = another dose, or the depositor's remark.

C[C@@H]1CN([C@@H](C)CO)C(=O)Cc2cc(NS(=O)(=O)c3ccccc3)ccc2O[C@H]1CN(C)Cc1ccc(Oc2ccccc2)cc1	none (no result: GAA850 FXN act)
C/C(CC(=O)NCc1ccco1)=N\NC(=O)COc1ccc(C)cc1	PAX8 inh HTS 64.7 (no result: HIV Env fusion)
COCC(=O)Nc1ccc2c(c1)OC[C@H](C)N(C(=O)CC1CC1)C[C@@H](C)[C@H](OC)CN(C)C2=O	none (no result: GAA850 FXN act)
Cn1c(=O)c2c(nc(SCC(=O)NCc3ccc4c(c3)OCO4)n2Cc2ccc(F)cc2)n(C)c1=O	HIV Env fusion 137.5 (no result: EWS-Fli inh, CFTR F508del cor)
C[C@@H]1CCCCO[C@H](CN(C)C(=O)C2CCCCC2)[C@H](C)CN([C@@H](C)CO)C(=O)c2cc(NC(=O)Nc3ccccc3)ccc2O1	none (no result: GAA850 FXN act)
CC(C(=O)NC1CCCC1)N1CCN(S(=O)(=O)c2ccc(C(C)(C)C)cc2)CC1 (stereo not drawn)	CFTR F508del cor 13
CCC(=NC(C)c1ccccc1)c1c(O)n(C)c(=O)n(C)c1=O (stereo not drawn)	HIV Env fusion 60 (no result: PAX8 inh HTS, EWS-Fli inh, CFTR F508del cor)
CCCCNc1c(-c2ccc(SC(C)CC)c(OC)c2)nc2ccc(Cl)cn12 (stereo not drawn)	none
O=C(Cc1cccs1)N1CCN(S(=O)(=O)c2ccc(Br)cc2)CC1	none
C[C@H]1CCCCO[C@@H](CN(C)Cc2ccccc2)[C@@H](C)CN([C@@H](C)CO)C(=O)c2cc(NS(=O)(=O)c3ccc(Cl)cc3)ccc2O1	PAX8 inh HTS 75 (no result: GAA850 FXN act)
COc1ccc(S(=O)(=O)Nc2ccc3c(c2)C(=O)N([C@@H](C)CO)C[C@H](C)[C@@H](CN(C)Cc2ccc(Oc4ccccc4)cc2)O3)cc1	HIV Env fusion 63[16.7 µM] (no result: GAA850 FXN act)
CCS(=O)(=O)NCC[C@@H]1CC[C@H](NC(=O)Cc2ccccn2)[C@@H](CO)O1	none (no result: GAA850 FXN act)
CCN(C(=O)CCS(=O)(=O)c1cc2c(cc1Cl)NC(=O)CO2)c1ccccc1	HIV Env fusion 71.9
CC(C)NC(=O)Nc1ccc2c(c1)CC(=O)N([C@@H](C)CO)C[C@@H](C)[C@H](CN(C)C)O2	none (no result: GAA850 FXN act, EWS-Fli inh)
COc1ccc(S(=O)(=O)N(C)C[C@H]2Oc3ccc(NS(=O)(=O)c4ccccc4)cc3C(=O)N([C@@H](C)CO)C[C@H]2C)cc1	none (no result: GAA850 FXN act)
N#Cc1cccc(-c2ccc([C@@H]3[C@H](CO)N4CCCCN(C(=O)Nc5ccccc5)C[C@@H]34)cc2)c1	none (no result: GAA850 FXN act, HIV Env fusion)
CC(C)(C)c1ccc(-n2ncc3c2CCCC3NC(=O)CN2CCCC2=O)cc1 (stereo not drawn)	HIV Env fusion 68.4 (no result: EWS-Fli inh)
Cc1ccc(NC(=O)c2c([N+](=O)[O-])c(C(C)(C)C)nn2C)c(C)c1	PAX8 inh HTS 128.3 (no result: HIV Env fusion)
O=C(C[C@@H]1CC[C@H]2[C@@H](COC[C@H](O)CN2Cc2ccc3c(c2)OCO3)O1)Nc1ccc(-c2ccccc2)cc1	CFTR F508del cor 9.6 (no result: GAA850 FXN act)
CCCn1c(=S)[nH]c2cc(C(=O)N3CCc4ccccc43)ccc2c1=O	none (no result: PAX8 inh HTS, EWS-Fli inh, CFTR F508del cor)
CCOC(=O)Cn1nnnc1CN(CCc1ccccc1)Cc1cc2cc(CC)ccc2[nH]c1=O	HIV Env fusion 119 (no result: PAX8 inh HTS, EWS-Fli inh, CFTR F508del cor)
Cc1ccc(Cl)cc1NC1=C/C(=N\S(=O)(=O)c2cccs2)c2ccccc2C1=O	PAX8 inh HTS 104, HIV Env fusion 112
COc1cc2c(c(OC)c1OC)-c1ccc(NCc3ccccc3)c(=O)cc1C(NC(C)=O)CC2 (stereo not drawn)	PAX8 inh HTS 84
C[C@H]1CN([C@@H](C)CO)C(=O)c2cc(N(C)C)ccc2O[C@H]1CN(C)S(C)(=O)=O	none (no result: GAA850 FXN act)
C[C@H](CO)N1C[C@H](C)[C@@H](CN(C)Cc2ccc(C(F)(F)F)cc2)Oc2ccc(NC(=O)Nc3ccc(C(F)(F)F)cc3)cc2CC1=O	HIV Env fusion 58.4[16.7 µM] (no result: GAA850 FXN act)
C[C@@H]1CCCCO[C@H](CN(C)C(=O)c2ccncc2)[C@H](C)CN([C@@H](C)CO)C(=O)c2cc(NC(=O)NC3CCCCC3)ccc2O1	none (no result: GAA850 FXN act)
COc1ccc(NC(=O)CCS(=O)(=O)c2ccc(Cl)cc2)cc1	none
c1ccc(CSc2nnc(Cc3ccccc3)o2)cc1	none
C[C@@H]1CN([C@@H](C)CO)C(=O)Cc2cc(NC(=O)Nc3ccc(C(F)(F)F)cc3)ccc2O[C@@H]1CN(C)C(=O)Nc1ccc2c(c1)OCO2	PAX8 inh HTS inconclusive, EWS-Fli inh 68.1 (no result: GAA850 FXN act)
COC(=O)[C@@]1(Cc2ccccc2)[C@H]2C(=O)N(Cc3ccccc3)C(=O)[C@H]2[C@H]2CN=C(SCc3ccc(C)cc3)N21	none (no result: PAX8 inh HTS, EWS-Fli inh, HIV Env fusion, CFTR F508del cor)
Cc1cccc(NC(=O)CSCC(=O)Nc2cc(Cl)ccc2N2CCOCC2)c1	HIV Env fusion 72
Cc1ccc(S(=O)(=O)N2C[C@H](O)COC[C@@H]3O[C@@H](CC(=O)NCc4ccc5c(c4)OCO5)CC[C@H]32)cc1	none (no result: GAA850 FXN act)
COc1ccc2c(c1)C(C)=CC(C)(C)N2S(=O)(=O)c1ccc(C)cc1	PAX8 inh HTS 79, EWS-Fli inh inconclusive
Cn1c(C(=O)NCCCN2CCN(c3ccccc3F)CC2)cc2c(=O)[nH]c3ccccc3c21	HIV Env fusion 94 (no result: PAX8 inh HTS, EWS-Fli inh, CFTR F508del cor)
N#C[C@H]1[C@H](c2ccc(C#CC3CCCCC3)cc2)[C@@H](CO)N1S(=O)(=O)c1ccccc1	PAX8 inh HTS 68 (no result: GAA850 FXN act)
C/C(CC(=O)NCc1ccco1)=N\NC(=O)COc1ccc(Cl)cc1Cl	none
CN(CCCNC(=O)c1cc2c(=O)[nH]c3ccccc3c2n1C)Cc1ccccc1	HIV Env fusion 59
CCOC(=O)N1CCN(C(=O)C2CCC(=O)N(CCCc3ccccc3)C2)CC1 (stereo not drawn)	none
CCN(CC)CCN1C(=O)/C(=C\c2ccc(Cl)c([N+](=O)[O-])c2)SC1=Nc1ccc(OC)cc1	EWS-Fli inh 59.7

Assay outcomes deposited in PubChem by several laboratories.
